Measured values from the supplement of paper PMC9897528.
Values without a mark were called inactive.

The molecules below were run on Scedosporium aurantiacum CBS 136046 (assay: growth inhibition relative to DMSO control (OD600); higher = more antifungal activity, active = 80 or more). Details: 5 µM; 72 h; 37 °C.
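Further: conidia screened in RPMI 1640 medium under 5% CO2, growth read by spectrophotometer, medium with 0.5% DMSO serving as the untreated reference.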

Compound | growth inhibition
CN1C(=O)C(c2ccccc2)C(=O)N(c2ccccc2)c2cc(C(F)(F)F)ccc21 (stereo not drawn) | 2.84%
CC(C)Oc1cccc(NC(=O)c2ccccc2C(F)(F)F)c1 | 6.87%
NC1(C(=O)O)CCP(=O)(O)CC1 (stereo not drawn) | 11.9%
CCCCc1ccc(C(=O)O)nc1 | 15.8%
C[C@H]1CC[C@]2(NC1)O[C@H]1C[C@H]3[C@@H]4CC[C@H]5C[C@@H](O)CC[C@]5(C)[C@H]4CC[C@]3(C)[C@H]1[C@@H]2C | 8.88%
COc1cc(C(C)(C)CCCC(C)C)cc(OC)c1OC | 13.3%
CCN1CCN(Cc2nc3ccc([N+](=O)[O-])cc3c(=O)n2-c2ccccc2F)CC1 | 2.42%
COC(=O)Nc1nc2ccccc2[nH]1 | 1.58%
O=C(NC12CC3CC(CC(C3)C1)C2)c1cc2ccccc2[nH]1 | 1.85%
C[N+]1(C)CCCC(OC(=O)C(O)(c2ccccc2)c2ccccc2)C1 (stereo not drawn) | 34.9%
C[C@@]1(O)[C@H](O)[C@@H](CO)O[C@H]1n1ccc2c(N)ncnc21 | 3.66%
Nc1c(C(=O)NCc2ccco2)c2nc3ccccc3nc2n1CCN1CCCCC1 | 36.7%
COc1ccccc1CN[C@H]1C2CCN(CC2)[C@H]1C(c1ccccc1)c1ccccc1 | 25.9%
